Experimental data from article PMC8384837, “Expanding the binding specificity for RNA recognition by a PUF domain”.

What follows are sequences tested against PUM1 PUF domain R5-RFK (Homo sapiens, UniProt Q14671 828-1176, C1007R;R1008F;Q1011K) (assay: yeast three-hybrid, YBZ-1, SC-Leu-His + 0.5 mM 3-AT, 4 days). Settings: tags: N-Gal4 AD-HA kept; label: inside an RPR1-promoter hybrid RNA with tandem MS2 sites; ssRNA.
Procedure, shortened: (§1)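 Pumilio-1 PUF domain libraries, randomized at the three base-contacting residues of each repeat, were co-expressed with matching RNA elements from a centromeric plasmid in strain YBZ-1, which carries a LexA–MS2 coat fusion and a HIS3 reporter. Transformants grew for four days on SC-Leu (input) or on SC-Leu-His + 0.5 mM 3-AT (selection), and the repeat regions were PCR-amplified and Illumina-sequenced. The interaction score is the log change in variant frequency from input to selection. That logarithm is base 2, with a pseudocount of 1 where a variant was absent.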

| Sequence | binding signal |
| --- | --- |
| GGCUAGAACUAGUGGAUCCCCCGGCGCCCGGCGGCUCGAGCCCGGGUAAGUGUCAAUAGUCUGCAUGCCGCCGGGCGCCAUGCCUGCAGGUCGACUCUAGAAAACAUG | 5.3 log2 enrichment (interaction score) |
| GGCUAGAACUAGUGGAUCCCCCGGCGCCCGGCGGCUCGAGCCCGGGUAAGUGUAAAUAGUCUGCAUGCCGCCGGGCGCCAUGCCUGCAGGUCGACUCUAGAAAACAUG | 4.34 log2 enrichment (interaction score) |
| GGCUAGAACUAGUGGAUCCCCCGGCGCCCGGCGGCUCGAGCCCGGGUAAGUGUUAAUAGUCUGCAUGCCGCCGGGCGCCAUGCCUGCAGGUCGACUCUAGAAAACAUG | 5.38 log2 enrichment (interaction score) |

What follows are sequences tested against PUM1 PUF domain R1-YLR (Homo sapiens, UniProt Q14671 828-1176, S863Y;R864L;Q867R) in the same assay as above. Settings: tags: N-Gal4 AD-HA kept; label: inside an RPR1-promoter hybrid RNA with tandem MS2 sites; ssRNA.
Procedure, shortened: as §1

| Sequence | binding signal |
| --- | --- |
| GGCUAGAACUAGUGGAUCCCCCGGCGCCCGGCGGCUCGAGCCCGGGUAAGUGUAAAUCGUCUGCAUGCCGCCGGGCGCCAUGCCUGCAGGUCGACUCUAGAAAACAUG | 3.95 log2 enrichment (interaction score) |
| GGCUAGAACUAGUGGAUCCCCCGGCGCCCGGCGGCUCGAGCCCGGGUAAGUGUAAAUUGUCUGCAUGCCGCCGGGCGCCAUGCCUGCAGGUCGACUCUAGAAAACAUG | 5.29 log2 enrichment (interaction score) |
| GGCUAGAACUAGUGGAUCCCCCGGCGCCCGGCGGCUCGAGCCCGGGUAAGUGUAAAUGGUCUGCAUGCCGCCGGGCGCCAUGCCUGCAGGUCGACUCUAGAAAACAUG | 2.04 log2 enrichment (interaction score) |
